In PubChem BioAssay (EPA / NIEHS):
Results filed as inconclusive are left out. Activity calls are given as the source filed them. How the source made its calls: active means hit-call score of the fitted dose curve at least 0.9, where 1 is the maximum; inconclusive means response in the unintended direction; inactive means score below 0.9.

Assay: Tanguay_ZF_120hpf_PE_legacy: (Legacy) Oregon State University Tanguay Lab 120 Hour Post-fertilization zebrafish Assay for Pericardial Edema (AID 2283640);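 on AC50: potency for increased incidence of pericardial edema versus DMSO baseline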
Protocol: Tanguay_ZF_120hpf_legacy is a whole embryo, multiplexed endpoint assay using zebrafish larvae exposed for 120 hours post fertilization on a 96-well plate.Tanguay_ZF_120hpf_PE_legacy is one of one assay component(s) measured or calculated from the Tanguay_ZF_120hpf_legacy assay. It is designed to make measurements of zebrafish development as detected with brightfield microscopy of developing zebrafish embryos.Data from the assay component Tanguay_ZF_120hpf_PE_legacy was analyzed into 1 assay endpoints. This assay endpoint, Tanguay_ZF_120hpf_PE_legacy, was analyzed in the positive analysis fitting direction relative to DMSO as the negative control and baseline of activity. Using a type of morphology reporter, gain-of-signal activity can be used to understand changes in developmentals as they relate to the whole embryo. To generalize the intended target to other relatable targets, this assay endpoint is annotated to the zebrafish development intended target family, where the subfamily is embryonic morphogenesis.
Zebrafish husbandry: Tropical 5D wild-type adult zebrafish were housed in at an approximate density of 1000 per 100 gallon tank at the Sinnhuber Aquatic Research Laboratory, Oregon State University, Corvallis, OR. Each tank was kept at standard laboratory conditions of 28C on a 14-h light/10-h dark photoperiod in fish water consisting of reverse osmosis water supplemented with a commercially available salt (Instant Ocean). Spawning funnels were placed into the tanks the night prior, and embryos were collected and staged. […] Ten microliters of each row of dilution plate 2 was added to 2 exposure plates. The final DMSO concentration used was 0.64% (vol/vol). Thirty-two embryos were also exposed to 5uM trimethyltin chloride (positive control). Plates were sealed to prevent evaporation and foil covered to reduce light exposure and kept in a 28C incubator. Embryos were statically exposed until 120 hpf. At 24 hpf, embryos were assessed for photomotor response using a custom photomotor response analysis tool (PRAT) and for developmental toxicity endpoints (MO24: mortality at 24 hpf, DP: developmental progression, SM: spontaneous movement, and NC: notochord distortion). At 120 hpf, locomotor activity was measured using Viewpoint Zebralab and assessed for 18 endpoints. Zebrafish acquisition and analysis program (ZAAP), a custom program designed to inventory, acquire, and manage zebrafish data, was used to collect developmental endpoints as either present or absent (i.e., binary responses were recorded). If mortality occurred for an embryo (at either 24 or 120 hpf), the non-mortality endpoints were not measured.
With `COc1cc(OC)nc(NC(=O)NS(=O)(=O)c2ncccc2OCC(F)(F)F)n1` the outcome was “inactive”.
With `CCCCC(C#N)(Cn1cncn1)c1ccc(Cl)cc1` (stereo not given) the AC50 was 46.8 µM (active).
In the case of `N#Cc1c[nH]cc1-c1cccc2c1OC(F)(F)O2`, the outcome is reported as “inactive”.
With `O=C(O)c1c(Cl)ccc2cc(Cl)cnc12` the outcome was “inactive”.
For `CO/N=C(/C1=NOCCO1)c1ccccc1Oc1ncnc(Oc2ccccc2Cl)c1F`, the AC50 was 0.936 µM (active).
With `CC1(C)C(C(=O)OC(C#N)c2cccc(Oc3ccccc3)c2)C1(C)C` (stereo not given) the outcome was “inactive”.
In the case of `CC(C)N1C(=O)c2ccccc2NS1(=O)=O`, the outcome is reported as “inactive”.
In the case of `Cc1ccc(N=CN(C)C=Nc2ccc(C)cc2C)c(C)c1`, the outcome is reported as “inactive”.
In the case of `Cc1nc(N(C)C)nc(OC(=O)N(C)C)c1C`, the outcome is reported as “inactive”.
With `CCCCC(O)(Cn1cncn1)c1ccc(Cl)cc1Cl` (stereo not given) the outcome was “inactive”.
For `C=C(C)CN(CC)c1c([N+](=O)[O-])cc(C(F)(F)F)cc1[N+](=O)[O-]`, the outcome was “inactive”.
For `CS(=O)(=O)c1cc(C(F)(F)F)ccc1C(=O)c1cnoc1C1CC1`, the outcome was “inactive”.
With `CN=C=S` the outcome was “inactive”.
For `CCCCOCN(C(=O)CCl)c1c(CC)cccc1CC`, the outcome was “inactive”.
With `CC(C)NC(=O)N1CC(=O)N(c2cc(Cl)cc(Cl)c2)C1=O` the outcome was “inactive”.
With `CCN(CC)C(=O)C(C)Oc1cccc2ccccc12` (stereo not given) the outcome was “inactive”.
In the case of `CC(C)N1C(=O)N(c2ccccc2)CSC1=NC(C)(C)C`, the outcome is reported as “inactive”.
With `CS(=O)(=O)c1ccc(C(=O)C2C(=O)CCCC2=O)c([N+](=O)[O-])c1` the outcome was “inactive”.
In the case of `COc1ccc(-c2ccccc2)cc1NNC(=O)OC(C)C`, the outcome is reported as “inactive”.
With `CCOP(=S)(OCC)Oc1nc(Cl)n(C(C)C)n1` the outcome was “inactive”.
For `Cc1c(COC(=O)[C@@H]2[C@H](/C=C(\Cl)C(F)(F)F)C2(C)C)cccc1-c1ccccc1`, the outcome was “inactive”.
In the case of `CC(C)=CC1C(C(=O)OCc2coc(Cc3ccccc3)c2)C1(C)C` (stereo not given), the outcome is reported as “inactive”.
In the case of `COc1cc(Cl)c(OC)cc1Cl`, the outcome is reported as “inactive”.
In the case of `CC1(C)C(C=C(Cl)Cl)C1C(=O)OC(C#N)c1cccc(Oc2ccccc2)c1` (stereo not given), the AC50 is reported as 1.66 µM (active).
In the case of `CCCN(CC)CC1COC2(CCC(C(C)(C)C)CC2)O1` (stereo not given), the outcome is reported as “inactive”.
With `COC(=O)c1c(C(F)F)nc(C(F)(F)F)c(C2=NCCS2)c1CC(C)C` the outcome was “inactive”.
With `CC1(C)CON(Cc2ccccc2Cl)C1=O` the outcome was “inactive”.
In the case of `CC(C)Oc1cccc(NC(=O)c2ccccc2C(F)(F)F)c1`, the AC50 is reported as 48.1 µM (active).
In the case of `CC(C)C1(C)N=C(c2ncccc2C(=O)O)NC1=O` (stereo not given), the outcome is reported as “inactive”.
With `COP(=O)(OC)O/C(C)=C/C(=O)N(C)C` the outcome was “inactive”.
In the case of `Cn1c(-c2ccccc2)cc(-c2ccccc2)[n+]1C`, the outcome is reported as “inactive”.
In the case of `COC(=O)NC(=S)Nc1ccccc1NC(=S)NC(=O)OC`, the AC50 is reported as 52.6 µM (active).
With `CC(C)Nc1nc(Cl)nc(NC(C)C)n1` the outcome was “inactive”.
In the case of `N#Cc1c(Cl)cccc1Cl`, the outcome is reported as “inactive”.
In the case of `CCOc1nc(C(Cl)(Cl)Cl)ns1`, the outcome is reported as “inactive”.
With `CSC(=O)c1c(C(F)F)nc(C(F)(F)F)c(C(=O)SC)c1CC(C)C` the outcome was “inactive”.
For `CCNP(=S)(OC)O/C(C)=C/C(=O)OC(C)C` (stereo not given), the outcome was “inactive”.
For `OC(c1ccc(Cl)cc1)(c1ccc(Cl)cc1)C(Cl)(Cl)Cl`, the outcome was “inactive”.
In the case of `C=CCOC(=O)C(C)(C)OC(=O)c1cc(-n2c(=O)cc(C(F)(F)F)n(C)c2=O)ccc1Cl`, the outcome is reported as “inactive”.
In the case of `CN/C(=N\[N+](=O)[O-])NCc1cnc(Cl)s1`, the outcome is reported as “inactive”.
